Only a selection was taken, and hits are over-represented in it overall.
ROS inducer: ROS inducers in U2OS cancer cells, primary screen, cell-based, H2DCF-DA fluorescence; U2OS ROS induction; ROS induction (% of piperlongumine), % at 10 µM; hit rate 2% among 46,000; in the data active = ROS induction above about 79%, passing the limit was not always enough;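 also: 0% = DMSO vehicle median and 100% = reference compound median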
* hit, by the source's call.

SMILES	ROS inducer
CC(=O)OC/C(=C\COc1cc(=O)oc2cccc(C)c12)CCC=C(C)C	110.2*
Cc1nc(O)c(C(c2ccccc2F)C(C#N)C#N)[nH]1 (stereo not given)	-9.3
COc1ccc(C(=O)NCCc2nnc3ccc(SCC(=O)Nc4ccc(C)cc4C)nn23)cc1	-12.9
COC(=O)c1ccccc1-n1c(N)c(C#N)c(N)c(C#N)c1=S	-7.0
CC(C)C(=O)Nc1cccc(Cl)c1	-15.4
O=C(CCCCC(=O)N/N=C/c1c(F)c(F)c(F)c(F)c1F)NO	145.0*
CCC(C(=O)NCc1ccccc1)n1c2ccccc2c2cn[nH]c(=O)c21 (stereo not given)	-0.8
C[C@@H]1CCCCO[C@@H](CN(C)S(C)(=O)=O)[C@@H](C)CN([C@H](C)CO)C(=O)c2cc(NC(=O)Nc3ccc(C(F)(F)F)cc3)ccc2O1	12.5
C[C@H](CO)N1C[C@H](C)[C@H](CN(C)Cc2ccncc2)Oc2ccc(NC(=O)Cc3cn(C)c4ccccc34)cc2C1=O	-11.0
Cc1cccc(N(C)S(=O)(=O)c2ccc3c(c2)OCC(=O)N3)c1	-1.0
Cc1cccn2cc(CNC(=O)C(C)(C)C)nc12	-6.9
COc1cccc(S(=O)(=O)N(C)C[C@@H]2Oc3ncc(C#Cc4cccc(F)c4)cc3C(=O)N([C@H](C)CO)C[C@@H]2C)c1	47.6
C[C@@H]1CN([C@H](C)CO)C(=O)c2cc(NC(=O)Cc3ccccc3)ccc2O[C@H]1CN(C)Cc1ccc(Oc2ccccc2)cc1	-1.4
Cc1cc(C(=O)Nc2cccc3c2O[C@H](CN(C)Cc2ccccc2)[C@@H](C)CN([C@@H](C)CO)C3=O)n(C)n1	3.0
C[C@H]1CN([C@@H](C)CO)C(=O)Cc2cc(NC(=O)CCN3CCOCC3)ccc2O[C@H]1CN(C)Cc1ccc(Cl)c(Cl)c1	-2.8
CC(C)NC(=O)Cn1c(=O)c2cccn2c2cccnc21	-19.6
CSc1nnc(-c2ccc(Cl)cc2Cl)n1Cc1ccco1	5.7
COc1ccc(NC(=O)Nc2ccc3c(c2)CC(=O)N([C@@H](C)CO)C[C@H](C)[C@H](CN(C)S(=O)(=O)c2cn(C)cn2)O3)cc1	-5.9
COc1ccc([Si](C)(C)[C@H]2[C@H](CCn3cc(CCO)nn3)O[C@@]3(C(=O)N(Cc4cccc(N5CCC5=O)c4)c4ccccc43)[C@@H]2C)cc1	108.6*
CSCCC(C(=O)O)N1C(=O)/C(=C/c2cccnc2)SC1=S (stereo not given)	-19.3
COc1ccccc1-c1cc(C(F)(F)F)nc(S(=O)(=O)CCCC(=O)N2CCOCC2)n1	89.8*
C[C@H](CO)N1C[C@H](C)[C@@H](CN(C)Cc2ccc(C(F)(F)F)cc2)Oc2ccc(NS(=O)(=O)c3ccc(Cl)cc3)cc2C1=O	54.2
NC(=O)C1CCN(C(=O)CN2C(=O)/C(=C/c3ccccc3F)Sc3ccccc32)CC1	4.4
Cc1ccc2c(c1)c1nc3ccccc3nc1n2CC(=O)OCc1ccccc1	-2.8
COc1cccc(CNC(C)c2ccccc2)c1OCc1ccccc1F (stereo not given)	60.8
SMILES	ROS inducer
CCCC(=O)N1CCC(c2ccc(OC)cc2)=N1	-0.6
O=C(CC(Sc1ccccc1C(=O)O)c1ccc(F)cc1)c1ccc(F)cc1 (stereo not given)	50.3
CC(C)NC(=O)N(C)C[C@H]1Oc2ccc(NC(=O)Nc3ccccc3)cc2CC(=O)N([C@H](C)CO)C[C@H]1C	-4.4
CS(=O)(=O)N(CC(=O)Nc1c(F)cccc1F)c1cccc(Cl)c1Cl	5.9
C[C@@H]1CN([C@H](C)CO)C(=O)c2cc(NC(=O)c3ccncc3)ccc2O[C@@H]1CN(C)Cc1ccc(-c2ccccc2)cc1	112.9*
CSc1sc(C(=O)Sc2ccccc2)c2c1S(=O)(=O)N(C)c1ccccc1-2	3.3
C[C@@H]1CCCCO[C@@H](CN(C)S(C)(=O)=O)[C@@H](C)CN([C@H](C)CO)C(=O)c2cc(NC(=O)Cc3ccccc3)ccc2O1	84.0*
COc1ccc(S(=O)(=O)N(C)C[C@@H]2Oc3ccc(NC(=O)Nc4ccc(F)cc4)cc3C(=O)N([C@H](C)CO)C[C@@H]2C)cc1	129.9*
CC1CCN(CN2C(=S)SC3=NC(=O)CCCN32)CC1	22.0
COc1ccc(NC(=O)N(C)C[C@H]2Oc3ccc(NC(=O)c4ccncc4)cc3CC(=O)N([C@@H](C)CO)C[C@@H]2C)cc1	0.0
COc1ccc(NC(=O)Nc2ccc3c(c2)CC(=O)N([C@@H](C)CO)C[C@H](C)[C@H](CN(C)S(=O)(=O)c2ccc(F)cc2)O3)cc1	96.6*
N#Cc1ccc(-c2cccs2)nc1SCCOc1ccccc1	4.4
C=CCNC(=O)c1cc2c(=O)n3cccc(C)c3nc2n(CC2CCCO2)c1=N (stereo not given)	90.1*
C[C@@H]1CN([C@H](C)CO)C(=O)c2cccc(NS(=O)(=O)c3ccc(F)cc3)c2O[C@H]1CN(C)C(=O)Nc1ccc(C(F)(F)F)cc1	92.0*
Cc1cccc(NS(=O)(=O)c2cc(C(=O)Nc3ccccc3C(=O)N3CCOCC3)ccc2Cl)c1	-5.5
c1ccc(OCc2nc3c4c5c(sc4ncn3n2)CCCC5)cc1	13.1
Cc1ccc2[nH]c(=O)c(C3=NN(C(=O)CCC(=O)O)C(c4ccccc4)C3)c(-c3ccccc3)c2c1 (stereo not given)	26.9
CC(=O)Oc1ccc2occ(C(=O)c3ccc(Br)s3)c2c1	29.9
COC(=O)C(NC(=O)Cc1c(C)nc2c(-c3ccccc3)c(C)nn2c1C)C(C)C (stereo not given)	9.6
O=C(Nc1ccccc1)c1ccc(S(=O)(=O)c2cccc(S(=O)(=O)N3CCOCC3)c2)cc1	11.5
O=S(=O)(NC[C@@H]1CCCN(Cc2cccc(OCCO)c2)C1)c1ccc(Cl)cc1	-6.0
O=C1N=c2ccccc2=C1c1sc(Nc2cccc(C(F)(F)F)c2)nc1O	-7.5
O=C(Cn1ccc2ccccc2c1=O)NCCC(=O)NC1CC1	-21.5
O=C(c1ccco1)N1CCN(c2ccc(C(F)(F)F)cn2)CC1	7.9
Cn1c(=O)n(C)c2cc(CN3C(=O)c4ccccc4C3=O)ccc21	-7.3
SMILES	ROS inducer
CC(=O)Oc1ccc(C(=O)N2CCc3ccccc3C2)cc1	-12.0
C[C@H]1CN([C@@H](C)CO)C(=O)Cc2cc(NC(=O)Cn3cnnn3)ccc2O[C@H]1CN(C)C(=O)Nc1ccc(C(F)(F)F)cc1	13.4
C[C@H](CO)N1C[C@H](C)[C@H](CN(C)C(=O)Nc2ccc3c(c2)OCO3)Oc2ncc(-c3cccc(C(F)(F)F)c3)cc2C1=O	54.6
COc1ccccc1CCNC(=O)c1ccc(COc2ccccc2Cl)o1	-4.2
CN(C)/C=C/C(=S)c1cccs1	2.3
C[C@@H]1CN([C@@H](C)CO)C(=O)Cc2cc(NS(=O)(=O)c3ccc(F)cc3)ccc2O[C@@H]1CN(C)Cc1ccc(C(F)(F)F)cc1	27.5
COc1cccc(S(=O)(=O)N(C)C[C@@H]2Oc3ncc(C#Cc4ccc(C(F)(F)F)cc4)cc3C(=O)N([C@H](C)CO)C[C@@H]2C)c1	129.2*
CN1CCN(c2ccccc2NS(=O)(=O)c2ccc3c(c2)SCC(=O)N3)CC1	6.1
C[C@H](CO)N1C[C@H](C)[C@@H](CN(C)C(=O)Nc2ccccc2)Oc2ccc(NS(=O)(=O)c3ccccc3)cc2C1=O	2.4
C[C@H]1CN([C@@H](C)CO)C(=O)Cc2cc(NC(=O)CCN3CCOCC3)ccc2O[C@@H]1CN(C)C	0.1
COc1cc2c(cc1OC)C(C)N(C(=O)CN1C(=O)CCc3ccccc31)CC2 (stereo not given)	-12.7
Cc1ccc(S(=O)(=O)N(C)C[C@H]2OCCCC[C@@H](C)Oc3ccc(NC(=O)Nc4ccc(C(F)(F)F)cc4)cc3C(=O)N([C@H](C)CO)C[C@@H]2C)cc1	21.9
CCOC(=O)c1oc2ccc3c(c2c1C)C(=O)CC(C)(C)O3	3.6

Bioassay records as filed in PubChem BioAssay.
